The source of these data is PubChem BioAssay AID1347422 (Sanford-Burnham Center for Chemical Genomics, 2020).

Molecules are shown by their SMILES. The full ranking holds about 1,000 compounds; the median of “thermal shift dTm” is about 0.19, and the highest 2% start at about 1.7. The sample as a whole holds a higher share of the highest values than the screen did. Calls of active or inactive are those of the source.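 The calls were made as follows: active = mean rise in melting temperature of at least 1 degC over same-plate control wells; inactive = below that, where a call was filed.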

In the assay the target is Sulfhydryl oxidase 1 (Homo sapiens) (UniProt O00391). Briefly: ligand-induced melting shift of human QSOX1 – biophysical, protein thermal shift, single concentration, QSOX1 inhibitor project, confirmation (AID 1347422).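 Also: dTm is compound Tm minus mean Tm of DMSO-only wells on that plate.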 As to conditions: recombinant hQSOX1 thermal shift, Sypro Orange, at 25 µM, stronger effect = higher value.
Sequence of Sulfhydryl oxidase 1 (Homo sapiens) (O00391 whole entry, looked up): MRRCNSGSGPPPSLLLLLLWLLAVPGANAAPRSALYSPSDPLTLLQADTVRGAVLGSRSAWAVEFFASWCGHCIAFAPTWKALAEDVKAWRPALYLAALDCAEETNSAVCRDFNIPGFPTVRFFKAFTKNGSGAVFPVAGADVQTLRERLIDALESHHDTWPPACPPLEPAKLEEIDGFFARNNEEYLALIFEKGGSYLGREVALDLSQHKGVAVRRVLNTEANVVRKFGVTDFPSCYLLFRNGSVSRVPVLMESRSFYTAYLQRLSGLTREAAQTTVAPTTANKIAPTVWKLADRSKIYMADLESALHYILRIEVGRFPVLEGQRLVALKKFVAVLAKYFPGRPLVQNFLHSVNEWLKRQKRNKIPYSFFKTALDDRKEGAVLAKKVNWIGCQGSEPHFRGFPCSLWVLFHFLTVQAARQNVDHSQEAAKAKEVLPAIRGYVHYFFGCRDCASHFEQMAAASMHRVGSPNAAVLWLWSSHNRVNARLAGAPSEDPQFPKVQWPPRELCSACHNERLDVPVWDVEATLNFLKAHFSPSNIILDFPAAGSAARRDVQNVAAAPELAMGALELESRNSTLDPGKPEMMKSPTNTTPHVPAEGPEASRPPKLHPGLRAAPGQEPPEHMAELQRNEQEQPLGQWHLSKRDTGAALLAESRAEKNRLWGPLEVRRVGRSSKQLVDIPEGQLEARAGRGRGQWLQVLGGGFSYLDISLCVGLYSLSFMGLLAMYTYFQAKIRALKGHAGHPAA
Take `COc1cc(CO)cc(Cl)c1OCc1cccc2ccccc12`: the thermal shift dTm is 0.21 °C.

Consider `Cc1cccc(C(=O)Nc2cccc(-c3csc(C)n3)c2)c1`, for which the thermal shift dTm was 1.13 °C (active).

As for `Cc1noc(NS(=O)(=O)c2ccc(NC(=O)Nc3ccc(Cl)cc3)cc2)c1C`, the thermal shift dTm was 0.7 °C.

In the case of `Cc1ccc2ccc(C(Nc3ccccn3)c3ccc(Cl)cc3)c(O)c2n1` (centres undefined), the thermal shift dTm was 0.57 °C.

On to `CC1Oc2ccc(-c3csc(NC(=O)COc4ccc(Cl)cc4)n3)cc2NC1=O` (centres undefined), for which the thermal shift dTm is -0.1 °C (inactive). With `CCOc1ccc(NC(=O)Nc2cc(C)ccc2OC)cc1` the figure was 0.34 °C; with `CC(=O)Nc1cccc(NC(=O)COc2ccc(F)cc2Cl)c1`, 0 °C (inactive). As for `Cc1ccccc1COc1ccc(Br)cc1/C=C1/N=C(c2ccco2)OC1=O`, the thermal shift dTm was 0.82 °C. With `O=C(NCCC1=CCCCC1)Nc1cccc(F)c1` the figure was 0.19 °C. The value for `Cc1cc(N(C)C)nc(N2CCN(C(=O)Nc3cccc(F)c3)CC2)n1` was -0.08 °C (inactive); that for `Cc1ccc(Nc2nc(-c3sc(C)nc3C)cs2)nc1` was 0.16 °C; that for `CCOc1ccc2nc(NC(=O)CCCCC(=O)O)sc2c1` was -0.04 °C (inactive). The value for `O=c1c2ccccc2ncn1CCCOc1ccc2ccccc2c1Br` was 0.11 °C. On to `Cc1ccc2sc(-c3ccc(NC(=O)CCc4ccccc4)cc3)nc2c1`, for which the thermal shift dTm came out at 0.4 °C. For the compound `COC(=O)C1=C(C)N(c2ccc(Cl)cc2)C(=O)/C1=C\c1ccco1`, the thermal shift dTm stood at 0.01 °C. The value for `O=C(Nc1cccc(Br)c1)C1C2C3CCC(C3)C12` (centres undefined) was 0.21 °C. Take `COc1ccc(NC(=O)Nc2ccc(C)cc2C)cc1`: the thermal shift dTm turned out to be 0.05 °C. The value for `O=C(/C=C/c1ccc(Cl)cc1)Nc1cccnc1` was 2.02 °C (active); that for `COc1ccc(NC(=O)c2ccc(Cl)s2)cc1OC` was 0.19 °C. As for `COc1ccc(-c2csc(NC(=O)c3ccc(Cl)s3)n2)cc1`, the thermal shift dTm is 0.05 °C. The value for `Cc1ccc(-c2noc(CNC(=O)C34CC5CC(CC(C5)C3)C4)n2)cc1` was 0.16 °C; that for `O=C(Nc1ccccc1C(=O)O)c1cccc(S(=O)(=O)Nc2ccccc2)c1` was 1.23 °C (active); that for `c1csc(-c2nc(-c3cccs3)c(-c3cccs3)[nH]2)c1` was 0.06 °C. With `C=CCN1C(=O)C(c2c(C)[nH]c3ccccc23)(c2c(C)[nH]c3ccccc23)c2ccccc21` the figure was 1.05 °C (active); with `O=C(NC(=S)Nc1cccc(Cl)c1N1CCOCC1)c1cccs1`, -0.04 °C (inactive). The value for `Cc1cc2ncn(CCCOc3ccc(Cl)cc3)c2cc1C` was 0.11 °C.

As to `O=C(NCCO)Nc1ccc(Cl)c(Cl)c1`, the thermal shift dTm was 0 °C (inactive). With `Cc1ccc(CN2CCC(C(=O)Nc3cccc(-c4ccn[nH]4)c3)CC2)o1` the figure was 0.19 °C. `CCOc1ccc(NC(=S)N2CCC(C(N)=O)CC2)cc1`: the thermal shift dTm was -0.13 °C (inactive). With `Cc1ccc(-c2noc(CNC(=O)c3ccc4ccccc4c3)n2)cc1` the figure was -0.08 °C (inactive).

Consider `COc1ccc(NC(=O)Nc2cccc(Cn3cc(Cl)cn3)c2)cc1`, for which the thermal shift dTm was 2.14 °C (active). On to `Cc1ccc2cccc(OCCCCOc3ccccc3I)c2n1`, for which the thermal shift dTm came to 0.77 °C.

Take `O=C(Nc1nccs1)c1ccc(-c2cccc(Cl)c2Cl)o1`: the thermal shift dTm stood at 0.19 °C. The value for `O=C(COc1ccc(Cl)cc1)NCCSCc1ccc(Cl)c(Cl)c1` was 0.11 °C; that for `c1cc(NCc2ccc3c(c2)OCO3)cc(-c2nc3ccccc3[nH]2)c1` was 2.39 °C (active); that for `O=c1[nH]c(SCc2ccc(Cl)c(Cl)c2)nc2ccccc12` was 0.11 °C.

Turning to `Cc1ccc(S(=O)(=O)Nc2ccc(C(=O)Nc3ccc4c(c3)OCO4)cc2)cc1`, the thermal shift dTm is 1.03 °C (active). In the case of `COc1ccc(C(=O)Oc2ccccc2Cl)cc1Br`, the thermal shift dTm worked out at 0.06 °C.

As for `CC1=Nc2ccccc2/C1=C/c1c(O)n(Cc2ccco2)c(=O)[nH]c1=O`, the thermal shift dTm is 0.93 °C. With `N/C(=N\c1nc(-c2cccs2)cc(C(F)(F)F)n1)Nc1ccc2c(c1)OCCO2` the figure was 0.35 °C; with `CCCc1cc(=O)[nH]c(SCC(=O)Nc2nc(-c3ccccc3)cs2)n1`, 1.07 °C (active). As to `CC(=O)Oc1ccc(-c2csc(Nc3ccccc3F)n2)cc1`, the thermal shift dTm came out at 0.35 °C. On to `COc1cccc(NC(=O)Nc2ccc(Cc3ccncc3)cc2)c1`, for which the thermal shift dTm stood at 0.38 °C. With `O=C(/C=C/c1ccco1)NCc1cccc(CNC(=O)/C=C/c2ccco2)c1` the figure was 1.04 °C (active); with `CCc1sc(NC(=O)Cc2ccc(F)cc2)nc1-c1ccccc1`, 0.17 °C. The value for `CCOC(=O)c1sc(NC(=O)CSc2nc(SC)ns2)nc1C` was 0.19 °C. The value for `Cc1ccc(NC(=O)C(C)Sc2nc3c(c(=O)[nH]2)CCCC3)cc1Cl` (centres undefined) was 0.01 °C. As for `Cc1oc(-c2ccccc2NS(C)(=O)=O)nc1CN(C)Cc1ccc(OC(F)F)cc1`, the thermal shift dTm was determined as 0.18 °C. With `O=S1(=O)CC2C(C1)N(c1cccc(C(F)(F)F)c1)C(=S)N2c1ccccc1` (centres undefined) the figure was -0.16 °C (inactive); with `O=C(Nc1cccc(OCc2ccccc2)c1)c1ccco1`, 0.23 °C. The value for `COc1cccc(C(=O)NCCc2c[nH]c3ccc(C)cc23)c1` was 0.07 °C; that for `Cc1cc(NC(=O)c2ccccn2)ccc1NC(=O)c1cc2ccccc2o1` was 0.19 °C; that for `Cc1ccc(NC(=O)N2CCC(Cc3ccccc3)CC2)cc1` was 0.07 °C. The value for `C(=C\c1nnc(-c2ccccc2)o1)/c1cc2ccccc2o1` was 0.18 °C; that for `O=C(Nc1cccc(OCC2CCCO2)c1)c1cccs1` (centres undefined) was 0.09 °C. As for `COc1ccc(C(=O)Nc2ccc(NC(C)=O)cc2)cc1C`, the thermal shift dTm is 1.48 °C (active). The value for `Cc1ccc(-n2[nH]c(CSc3nnnn3-c3ccccc3)cc2=O)cc1` was 0.43 °C; that for `O=C(NCCc1ccccc1)c1ccc(NC(=O)C2CC2)cc1` was 0.04 °C.

For the compound `COc1ccc(C(=O)Nc2nc(-c3cc(OC)ccc3OC)c(C)s2)cc1`, the thermal shift dTm was 2.73 °C (active). With `Oc1ccccc1C=Nc1ccc(Cc2ccc(N=Cc3ccccc3O)c(O)c2)cc1O` the figure was 0.01 °C. With `O=c1nc2n(c3cc(Cl)ccc13)CC(O)=C2c1ccccc1` the figure was 1.08 °C (active); with `CC(=O)Nc1ccc(NC(=O)c2cc3ccccc3o2)cc1`, 1.73 °C (active). With `O=C(Nc1cccc(Cl)c1)N1CCC(C(O)(c2ccccc2)c2ccccc2)CC1` the figure was 0.21 °C; with `Cc1ccc(Nc2nc(C3CC(CC(C)C)C(=O)O3)cs2)cc1` (centres undefined), -0.09 °C (inactive); with `CCc1ccc(C(=O)Nc2cccc(NC(=O)c3ccco3)c2)cc1`, 2.18 °C (active). Take `Cc1ccc(O)c(-c2cc(-c3ccccc3)n[nH]2)c1`: the thermal shift dTm was found to be 0.01 °C. With `Cc1ccc(NC(=O)Nc2ccc3snnc3c2)cc1` the figure was -0.45 °C (inactive); with `Cc1cccc(Nc2nc3ccc(C)cc3n3cnnc23)c1`, 0.19 °C. Consider `Clc1cccc(-c2cn3ccccc3n2)c1`, for which the thermal shift dTm was found to be 0.71 °C.
